Results filed as inconclusive are left out. Entries that show only a call come without a potency. Values without a mark were called inactive. The source made the active and inactive calls. The call rests on the fitted dose curve; in most records, active means well fitted inhibition curve with a large enough effect; inconclusive means small, poorly fitted or top-dose-only effect; inactive means flat fitted curve, though single readings scatter.
molecular target: Aldehyde dehydrogenase, mitochondrial (Homo sapiens) (UniProt P05091); assay: qHTS for Inhibitors of the Aldehyde Dehydrogenase Family (ALDH2) Primary screen (AID 2061308); conditions: ALDH2 enzyme inhibition qHTS, 1536-well; series mostly up to 56 µM; further: nearly all actives have a fitted effect of over 55% in size

How did the Potency turn out when `Cc1cc(C(=O)N2Cc3cnn(C)c3Nc3ccccc32)ccc1CNC(=O)N1CCN(Cc2cc(O)cc(O)c2)CC1` was run?
The Potency was “inactive”.

For `CC(C)[C@@H](C(=O)O)N1Cc2c(cc(O)c3c2O[C@]2(C3)[C@H](C)CCC3C(C)(C)[C@H](O)[C@H](O)C[C@@]32C)C1=O` (stereo not given in full), which Potency is on record?
The Potency was “inactive”.

For `O=C(Nc1ccc(-c2ccncc2)cc1)N[C@H](CO)c1ccccc1`, which Potency is on record?
The Potency was “inactive”.

For `C=C1C(=O)O[C@@H]2C[C@@]3(C)C[C@@H](O)C[C@H](C)C3=C[C@H]12`, which Potency is on record?
Its Potency is “inactive”.

With `CC1=CC(=O)[C@]2(O[C@@H]3O[C@@H](C)[C@H](O)[C@@H](O)[C@H]3OC(=O)/C=C/c3ccccc3)C=CO[C@@H](O[C@@H]3O[C@H](CO)[C@@H](O)[C@H](O)[C@H]3O)[C@H]12` as the molecule, how does the Potency read?
The Potency was “inactive”.

With `C/C=C(/C)C(=O)OC1C2OC2C2(CO2)C2C3OC(=O)C(C)C3CCC12C` (stereo not given) as the molecule, how does the Potency read?
The Potency was “inactive”.

With `CC(=O)O[C@H]1CC[C@@]2(CI)C(=CC[C@@H]3[C@@H]2CC[C@]2(C)[C@@H]([C@H](C)CCCC(C)C)CC[C@@H]32)C1` as the molecule, how does the activity change, negative = inhibition read?
Its activity change, negative = inhibition is -4.11% [at 11.2 µM].

For `CC(C)(O)c1ccc2c(c1)C(=O)CC1[C@](C)(CO)CCC[C@]21C` (stereo not given in full), which Potency is on record?
The Potency was “inactive”.

`CN1CCN(Cc2ccc(-c3cnc4[nH]cc(-c5ccc6[nH]ccc6c5)c4c3)cc2)CC1` was tested. Which Potency did it give?
The Potency was “inactive”.

Which Potency does the source give for `C=C(C)[C@H]1C[C@@H](O)C(=C)CC[C@@H](O)C(=C)[C@@H](O)C1` here?
The Potency was “inactive”.

Which Potency does the source give for `Nc1ncnc2c1c(-c1ccc(Cl)cc1)nn2-c1cccc(-c2cnnn2Cc2cccc(-c3ccccc3)c2)c1` here?
The Potency was “inactive”.

With `COC(=O)C1=COC(O[C@@H]2O[C@H](CO)[C@@H](O)[C@H](O)[C@H]2O)[C@@H]2[C@@](C)(O)[C@@H](OC(=O)/C=C/c3ccccc3)C[C@]12O` (stereo not given in full) as the molecule, how does the Potency read?
Its Potency is “inactive”.

With `Fc1cccc(CN(C2=NCCN2)c2c(Cl)cccc2Cl)c1` as the molecule, how does the Potency read?
The Potency was “inactive”.

For `CC1=C[C@H]2[C@@H](CC1=O)[C@H](C)C[C@H](O)[C@H]2C(C)C`, which Potency is on record?
Its Potency is “inactive”.

With `CC1C(OC(=O)c2ccccc2)C(O)C2C(C(=O)O)=COC(OC3OC(CO)C(O)C(O)C3O)C12` (stereo not given) as the molecule, how does the Potency read?
Its Potency is “inactive”.

How did the Potency turn out when `CC1=C2C(=O)O[C@@H](c3ccoc3)[C@]2(C)CCC1` was run?
Its Potency is “inactive”.

For `C[C@H]1C(=O)N2c3ccccc3[C@@]3(O)C[C@@H]4C(=O)N[C@](C)(c5nc6ccccc6c(=O)n54)N1[C@@H]23`, which Potency is on record?
Its Potency is “inactive”.

For `CC[C@H](C)/C=C(C)/C=C/C1=CC2=C(Cl)C(=O)[C@](C)(O)[C@H](OC(C)=O)[C@H]2CO1`, which Potency is on record?
Its Potency is “inactive”.

With `CC(C)(O)C1=CCC23COC(C2)C(O)(C(=O)O)CCC13` (stereo not given) as the molecule, how does the Potency read?
The Potency was “inactive”.

For `C=C[C@H]1[C@H](O[C@@H]2O[C@H](CO)[C@@H](O)[C@H](O)[C@H]2O)OC=C(C(=O)OC)[C@H]1C[C@@H]1c2cc(O)c(O)cc2CCN1C(C)=O`, which Potency is on record?
Its Potency is “inactive”.

How did the Potency turn out when `CC(=O)/C=C/C1(O)C(C)=CC(=O)CC1(C)C` (stereo not given) was run?
The Potency was “inactive”.

How did the Potency turn out when `CC(=O)O[C@@H]1[C@@H](OC(=O)/C=C/c2ccccc2)[C@@H](OC(C)=O)[C@H](O[C@H]2[C@@H]3C=CO[C@@H](O[C@@H]4O[C@H](CO)[C@@H](O)[C@H](O)[C@H]4O)[C@@H]3[C@@]3(CO)O[C@@H]23)O[C@H]1C` was run?
Its Potency is “inactive”.

How did the activity change, negative = inhibition turn out when `C[C@@H]1O[C@@H](O[C@H]2[C@H](OC(=O)[C@]34CCC(C)(C)C[C@H]3C3=CCC5[C@@]6(C)CC[C@H](O[C@@H]7O[C@H](CO[C@@H]8OC[C@H](O)[C@H](O)[C@H]8O)[C@@H](O)[C@H](O)[C@H]7O)C(C)(C)C6CC[C@@]5(C)[C@]3(C)C[C@H]4O)OC[C@@H](O)[C@@H]2O)[C@H](O)[C@H](O[C@@H]2OC[C@](O)(CO)[C@H]2O)[C@H]1O[C@@H]1OC[C@H](O)[C@H](O[C@@H]2OC[C@@H](O)[C@H](O)[C@H]2O)[C@H]1O` (stereo not given in full) was run?
The activity change, negative = inhibition was 7.19% [at 11.2 µM].

How did the Potency turn out when `O=C(Nc1ccn[nH]1)c1c(F)cccc1F` was run?
Its Potency is “inactive”.

For `Cc1cc(CS(=O)(=O)c2ccccc2)cc(OCc2ccc(CN3CCC[C@H]3CO)cc2)c1`, which Potency is on record?
Its Potency is “inactive”.

How did the activity change, negative = inhibition turn out when `CC(=O)O[C@@H]1[C@H](O[C@@H]2O[C@H](CO)[C@@H](O)[C@H](O)[C@H]2O)[C@@H](O[C@@H]2O[C@@H](C)[C@H](O)[C@@H](O[C@@H]3O[C@H](CO)[C@@H](O)[C@H](O)[C@H]3O)[C@H]2O)[C@H](OC(=O)[C@]23CCC(C)(C)C[C@H]2C2=CCC4[C@@]5(C)C[C@H](O)[C@H](O[C@@H]6O[C@H](C(=O)O)[C@@H](O)[C@H](O)[C@H]6O)[C@@](C)(C(=O)O)C5CC[C@@]4(C)[C@]2(C)CC3)O[C@@H]1C` (stereo not given in full) was run?
Its activity change, negative = inhibition is 6.2% [at 11.2 µM].

Which Potency does the source give for `COc1c(C)c2c(c(O)c1C/C=C(\C)CC/C=C(\C)CCC(=O)O)C(=O)OC2` here?
The Potency was “inactive”.

How did the Potency turn out when `CCNc1nc(Nc2cc(F)c(C(=O)N3CCOCC3)cc2OC)ncc1C(F)(F)F` was run?
Its Potency is “inactive”.

How did the Potency turn out when `CC1(C)[C@@H](O[C@H]2O[C@H](C(=O)O)[C@@H](O)[C@H](O)[C@H]2O[C@@H]2O[C@H](C(=O)O)[C@@H](O)[C@H](O)[C@H]2O)CC[C@]2(C)[C@H]3C(=O)C=C4[C@@H]5C[C@@](C)(C(=O)O)CC[C@]5(C)CC[C@@]4(C)[C@]3(C)CC[C@@H]12` was run?
The Potency was “inactive”.

With `COc1c2c(c(C)c3c1C(=O)OC3)O[C@@]1(C)CC(O)C(C(C)(C)O)[C@](C)(CCC(=O)O)[C@H]1C2` (stereo not given in full) as the molecule, how does the Potency read?
Its Potency is “inactive”.

For `C/C(=C/C=C\C=C\Cc1cnco1)[C@@H](O)C(C)(C)C(N)=O`, which Potency is on record?
Its Potency is “inactive”.

Which Potency does the source give for `C=C1C(OC(C)=O)CCC2(C)CC3(OC)OC(=O)C(C)=C3CC12` (stereo not given) here?
Its Potency is “inactive”.

`Cc1ccc(C2(COC(=O)C(C)C)CO2)c(OC(=O)C(C)C)c1` (stereo not given) was tested. Which Potency did it give?
The Potency was “inactive”.

`Cc1occc(=O)c1O[C@@H]1O[C@H](CO[C@@H]2OC[C@](O)(CO)[C@H]2O)[C@@H](O)[C@H](O)[C@H]1O` was tested. Which Potency did it give?
The Potency was “inactive”.

For `CC(=O)OC1C(O)C2C(C)C3=CC(=O)OC3(O)CC2C2(C)CCCC(C)(CO)C12` (stereo not given), which Potency is on record?
Its Potency is “inactive”.

How did the Potency turn out when `NC(N)=NC(=O)c1cnn(-c2cccc3ncccc23)c1C1CC1` was run?
The Potency was “inactive”.

Which Potency does the source give for `CC1(C)CCCC2(C)C1C(O)C=C(CO)C2(O)C(=O)O` (stereo not given) here?
The Potency was “inactive”.

How did the Potency turn out when `C[C@]12CCC[C@](C)(C(=O)O)C1[C@@H](O)[C@@H](O)C13CC(CCC12)C(CO)(O[C@@H]1O[C@H](CO)[C@@H](O)[C@H](O)[C@H]1O)C3` (stereo not given in full) was run?
Its Potency is “inactive”.

`COc1cc2c(c(OC)c1CC=C(C)C)C[C@H](c1ccc(O)c(CC=C(C)C)c1O)CO2` was tested. Which Potency did it give?
The Potency was “inactive”.

How did the Potency turn out when `CC(=O)OC1CC(C(C)(C)O)OC2CCC3(C)OC4=C(C(=O)C=C5C(C)C(OC(C)=O)C6(C)C(C)OC546)C(O)C3C12C` (stereo not given) was run?
Its Potency is “inactive”.
